Experimental data from PubChem BioAssay AID1159580 (chemical genetic matrix, 2015).
“And” between values parts separate entries of the source, which are not always exact repeats. Identical values can stand only once. The campaign covered roughly 5,500 compounds. About 2,000 (36%) were called active. Another 18% or so got no clear call; they are omitted. Rule as the data show it: active = normalized growth mostly below about 0.91 (no sharp cut-off); inconclusive = no clear call, values can overlap the other calls; inactive = mostly above about 0.92. The list shows a part of the results.

Assay: chemical genetic growth profiling, strain panel (AID 1159580);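 also: tested at 20 µM; growth read once vehicle control cultures reached saturation at 30 °C; 1 = growth at the plate median or of vehicle wells; lower values mean less growth of the strain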
Details: S. cerevisiae deletion strains, growth OD

Measured: normalized growth

COc1ccc2c(c1)CCC1C2CC[C@@]2(C)C1CC[C@@H]2O (some centres not stated)
active: locus YAL013W, strain DEP1, stronger effect = lower value 0.82 | locus YAL026C, strain drs2, stronger effect = lower value 0.682 | locus YBL061C, strain skt5, stronger effect = lower value 0.889 | locus YBR009C, strain hhf1, stronger effect = lower value 0.76 | locus YBR023C, strain chs3, stronger effect = lower value 0.852 | locus YBR279W, strain paf1, stronger effect = lower value 0.884 | locus YCL011C, strain gbp2, stronger effect = lower value 0.813 | locus YCL016C, strain dcc1, stronger effect = lower value 0.862 | locus YCL029C, strain bik1, stronger effect = lower value 0.884 | locus YCL061C, strain MRC1, stronger effect = lower value 0.854 | locus YCL069W, strain vba3, stronger effect = lower value 0.898 | locus YDL035C, strain GPR1, stronger effect = lower value 0.728 | locus YDL074C, strain BRE1, stronger effect = lower value 0.514 | locus YDL134C, strain PPH21, stronger effect = lower value 0.799 | locus YDL192W, strain arf1, stronger effect = lower value 0.502 | locus YDR101C, strain arx1, stronger effect = lower value 0.811 | locus YDR137W, strain rgp1, stronger effect = lower value 0.578 | locus YDR159W, strain sac3, stronger effect = lower value 0.746 | locus YDR162C, strain NBP2, stronger effect = lower value 0.405 | locus YDR297W, strain sur2, stronger effect = lower value 0.915 | locus YDR318W, strain mcm21, stronger effect = lower value 0.7 | locus YDR335W, strain msn5, stronger effect = lower value 0.872 | locus YDR392W, strain spt3, stronger effect = lower value 0.239 | locus YDR502C, strain sam2, stronger effect = lower value 0.757 | locus YEL003W, strain gim4, stronger effect = lower value 0.842 | locus YEL061C, strain CIN8 (second series), stronger effect = lower value 0.893 | locus YEL061C, strain CIN8, stronger effect = lower value 0.825 | locus YER015W, strain faa2, stronger effect = lower value 0.86 | locus YER110C, stronger effect = lower value 0.875 | locus YER155C, strain BEM2 (second series), stronger effect = lower value 0.686 | locus YER155C, strain BEM2, stronger effect = lower value 0.676 | locus YER167W, strain BCK2, stronger effect = lower value 0.653 | locus YGL078C, strain dbp3, stronger effect = lower value 0.783 | locus YGL086W, strain mad1, stronger effect = lower value 0.75 | locus YGL173C, strain kem1, stronger effect = lower value 0.885 | locus YGL227W, strain vid30, stronger effect = lower value 0.903 | locus YGL240W, strain doc1, stronger effect = lower value 0.855 | locus YGL248W, strain PDE1, stronger effect = lower value 0.844 | locus YGL253W, strain hxk2, stronger effect = lower value 0.786 | locus YGR078C, strain PAC10, stronger effect = lower value 0.659 | locus YGR135W, strain pre9, stronger effect = lower value 0.731 | locus YGR229C, strain SMI1, stronger effect = lower value 0.407 | locus YGR252W, strain gcn5, stronger effect = lower value 0.47 | locus YHR079C, strain IRE1 (second series), stronger effect = lower value 0.787 | locus YHR129C, strain ARP1, stronger effect = lower value 0.753 | locus YHR142W, strain chs7, stronger effect = lower value 0.628 | locus YHR200W, strain rpn10, stronger effect = lower value 0.817 | locus YIL066C, strain RNR3, stronger effect = lower value 0.625 | locus YIL125W, strain kgd1, stronger effect = lower value 0.822 | locus YIR030C, strain dcg1, stronger effect = lower value 0.902 | locus YJL095W, strain BCK1 (second series), stronger effect = lower value 0.833 | locus YJL095W, strain BCK1, stronger effect = lower value 0.363 and 0.882 | locus YJL129C, strain trk1, stronger effect = lower value 0.804 | locus YJL164C, strain tpk1, stronger effect = lower value 0.812 | locus YJL166W, strain qcr8, stronger effect = lower value 0.775 | locus YJL187C, strain SWE1 (second series), stronger effect = lower value 0.818 | locus YJL187C, strain SWE1, stronger effect = lower value 0.898 | locus YJR043C, strain POL32, stronger effect = lower value 0.698
inactive: locus YAL021C, strain ccr4, stronger effect = lower value 0.959 | locus YAL030W, strain snc1, stronger effect = lower value 0.959 | locus YBR021W, strain FUR4, stronger effect = lower value 1.04 | locus YBR171W, strain sec66, stronger effect = lower value 0.94 | locus YBR229C, strain ROT2, stronger effect = lower value 0.982 | locus YBR231C, strain swc5, stronger effect = lower value 0.978 | locus YCR088W, strain abp1, stronger effect = lower value 0.937 | locus YDL005C, strain med2, stronger effect = lower value 0.983 | locus YDL040C, strain nat1, stronger effect = lower value 0.96 | locus YDL101C, strain DUN1, stronger effect = lower value 0.899 | locus YDL185W, strain tfp1, stronger effect = lower value 0.961 | locus YDR001C, strain nth1, stronger effect = lower value 0.965 | locus YDR069C, strain doa4, stronger effect = lower value 1.01 | locus YDR150W, strain NUM1, stronger effect = lower value 0.944 | locus YDR195W, strain ref2 0.953 | locus YDR334W, strain swr1, stronger effect = lower value 1 | locus YDR388W, stronger effect = lower value 0.936 | locus YEL037C, strain rad23, stronger effect = lower value 0.966 | locus YER016W, strain bim1, stronger effect = lower value 0.957 | locus YER111C, strain swi4, stronger effect = lower value 0.939 | locus YFR010W, strain ubp6, stronger effect = lower value 0.974 | locus YGL167C, strain pmr1, stronger effect = lower value 0.965 | locus YHR013C, strain ard1, stronger effect = lower value 1.04 | locus YHR027C, strain rpn1, stronger effect = lower value 0.977 | locus YHR079C, strain IRE1, stronger effect = lower value 0.872 | locus YHR094C, strain hxt1, stronger effect = lower value 0.951 | locus YIL073C, strain SPO22, stronger effect = lower value 0.727 | locus YJL092W, strain hpr5, stronger effect = lower value 0.934 | locus YJL115W, strain asf1, stronger effect = lower value 0.987 | locus YJL134W, strain LCB3, stronger effect = lower value 0.989 | locus YJL154C, strain vps35, stronger effect = lower value 0.986 | locus YJL168C, strain set2, stronger effect = lower value 0.943 | locus YJR066W, strain TOR1, stronger effect = lower value 0.907
0.36 (active) and 0.884 (inactive): locus YHR030C, strain SLT2, stronger effect = lower value
